Screens: PubChem BioAssay, several laboratories
The list is not random: actives were taken first. Their share in the collection is about 1.6%.
LYPLA2 inh: LYPLA2 (human) inhibition in PME1 counter-screen; O95372; recombinant LYPLA2, FP-Rh probe fluorescence polarization; inhibition, % at 5.9 µM; hit rate 0.38% among 320,000;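 active means inhibition above the screen-wide mean plus 3 SD, limit set per campaign, cut at about 26% in these data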;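 further: 0% = LYPLA2 with DMSO and 100% = wells lacking LYPLA2 enzyme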
PME-1 primary: PME-1 (human) inhibition. Q9Y570. recombinant PME-1, FP-Rh probe fluorescence polarization. inhibition, % at 5.9 µM. hit rate 0.53% among 320,000. AID 2130;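 active means inhibition above the campaign mean of all compounds plus 3 SD, cut at about 26% in these data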;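 further: competitive labeling of PME-1 active site by serine hydrolase directed probe; 0% = PME-1 with DMSO and 100% = wells lacking PME-1 enzyme; inhibitors block probe labeling so polarization falls and inhibition rises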
Fam108B inh: Fam108B inhibition, counter-screen for RBBP9 inhibitors; recombinant Fam108B, FP-Rh probe fluorescence polarization; inhibition, % at 9.51 µM; hit rate 0.33% among 300,000; AID 1947;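 active means inhibition above the screen mean inhibition plus 3 SD, computed separately per campaign, cut at about 18% in these data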;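 further: inhibitors lower polarization as less probe binds the enzyme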
PREPL inh: inhibitors of human prolyl oligopeptidase-like enzyme PREPL | hit rate 0.68% among 320,000 | inhibition, % at 5.96 µM | recombinant PREPL, fluorescence polarization activity-based probe | Q4J6C6; in the data active means inhibition above about 43%;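 further: 0% = enzyme with DMSO and 100% = wells lacking enzyme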
Target sequence (Q4J6C6 whole entry, looked up): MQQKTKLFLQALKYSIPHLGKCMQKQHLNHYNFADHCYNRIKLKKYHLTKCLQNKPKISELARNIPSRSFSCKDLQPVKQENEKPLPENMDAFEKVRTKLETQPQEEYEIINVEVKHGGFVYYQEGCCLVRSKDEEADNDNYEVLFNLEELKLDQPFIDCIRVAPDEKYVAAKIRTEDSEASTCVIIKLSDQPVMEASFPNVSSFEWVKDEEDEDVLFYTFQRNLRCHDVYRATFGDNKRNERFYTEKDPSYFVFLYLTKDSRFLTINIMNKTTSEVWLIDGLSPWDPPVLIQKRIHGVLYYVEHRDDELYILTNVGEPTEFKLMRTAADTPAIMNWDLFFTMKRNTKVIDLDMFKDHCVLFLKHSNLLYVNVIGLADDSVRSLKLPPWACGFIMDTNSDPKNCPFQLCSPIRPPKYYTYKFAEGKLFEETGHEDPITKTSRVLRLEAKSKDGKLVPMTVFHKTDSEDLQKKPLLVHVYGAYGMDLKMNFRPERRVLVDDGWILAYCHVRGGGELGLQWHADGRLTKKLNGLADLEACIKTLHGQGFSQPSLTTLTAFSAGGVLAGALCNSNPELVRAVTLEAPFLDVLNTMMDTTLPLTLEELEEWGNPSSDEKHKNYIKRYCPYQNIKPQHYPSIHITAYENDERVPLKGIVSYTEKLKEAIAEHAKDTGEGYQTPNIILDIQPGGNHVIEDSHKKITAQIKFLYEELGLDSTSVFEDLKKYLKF
LYPLA1 counter: counter-screen for PME1 inhibitors: inhibitors of human LYPLA1. recombinant LYPLA1, FP-Rh probe fluorescence polarization. inhibition, % at 5.9 µM. hit rate 0.16% among 320,000;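 active means inhibition above the mean of all tested compounds plus 3 SD, set per campaign, cut at about 14% in these data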;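 further: inhibitors block serine hydrolase probe labeling of LYPLA1 so polarization falls; 0% = enzyme with DMSO and 100% = wells lacking LYPLA1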
MEX-5 binding: C. elegans MEX-5 TCR-2 RNA binding activity. hit rate 0.38% among 300,000. Q9XUB2. activity score (negative = inhibition of binding), % at 10 µM. MEX-5/FITC-TCR2 RNA binding, fluorescence polarization; hits give low values;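 active means inhibition past about -25% in most replicates, and total fluorescence under double the plate's negative control median, limit read from the data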;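 further: 0% = DMSO and -100% = 5 µM competing unlabeled TCR2 RNA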
An asterisk follows results filed as active; / = no result shown.

SMILES | LYPLA2 inh | PME-1 primary | Fam108B inh | PREPL inh | LYPLA1 counter | MEX-5 binding
NS(=O)(=O)c1ccc(N=Nc2c[nH]c(=O)c(O)c2)cc1 | -9 | -66 | 4 | -1 | -4 | -89*
O=c1cc(-c2ccccc2Cl)oc2c(NS(=O)(=O)c3cc(Cl)cc(Cl)c3O)ccc(O)c12 | -24 | 57* | 7 | 12 | -14 | -55*
N#C/C(=C/c1ccc(N2CCOCC2)o1)c1ccc(Cl)cc1 | 6 | 0 | 21* | 34 | 5 | 17
O=C1/C(=C\c2cccnc2)SC(=S)N1C1CCS(=O)(=O)C1 (stereo not drawn) | -5 | -9 | -1 | -7 | -4 | /
O=C(CCN1C(=O)C2CC=C(Cl)CC2C1=O)N1CCCCC1 (stereo not drawn) | 2 | 3 | 2 | -3 | 3 | -41*
COc1cc(/C=N/NC(=O)C(=O)NCC2CCCO2)ccc1OCC(=O)N1CCOCC1 (stereo not drawn) | 2 | -3 | 2 | -4 | 0 | 2
CC(=O)c1cc(CN2CCC(N3CCC(C(=O)NC(C)C)CC3)CC2)cs1 | 7 | 3 | 1 | 11 | -1 | 2
CN=C1S/C(=C\c2ccc(N3CCCC3)c(F)c2)C(=O)N1C | 5 | -13 | 0 | 24 | 2 | -59*
c1ccc(-c2nc(N3CCOCC3)c3ccccc3n2)nc1 | 2 | -10 | -4 | 4 | 0 | 0
Cc1cccn2c(=O)c3cc(C#N)c(=NC(=O)c4cccs4)n(CC(C)C)c3nc12 | -3 | 6 | 0 | -6 | 1 | -19
COc1ccc2cc(/C=C3\SC(=S)NC3=O)c(N3CCOCC3)nc2c1 | -3 | 4 | 14 | 10 | 9 | -26*
COC(=O)/C(C#N)=C/c1c(Oc2cc(C)cc(C)c2)nc2ccccn2c1=O | -3 | -1 | 2 | -2 | 3 | -2
COc1ccccc1NS(=O)(=O)c1cccc(-n2c(O)c(C=Nc3ccccc3C(=O)O)c3ccccc3c2=O)c1 | 3 | 82* | 18 | 22 | 8 | -1
Cc1ccc(C(=O)N2CCN(C(=O)c3ccco3)CC2)cc1NC(=O)c1ccco1 | 0 | -8 | -1 | 7 | 0 | 1
Cc1ccc(S(=O)(=O)NNC(=O)C(=O)NNc2ccccn2)cc1 | 0 | 1 | -1 | -10 | 1 | -9
Cc1ccc(O)c(N=CC2=C(O)c3ccccc3C2=O)c1 | -4 | 34* | 16 | 27 | 0 | -22
COc1cccc(/C=C2\SC(=S)N(CCCC(=O)NC3=NCCS3)C2=O)c1 | 0 | 6 | 0 | 1 | -1 | -34*
Cc1cccc(C)c1OCC(=O)Nc1cc(Cl)ccc1-n1cncn1 | -4 | 2 | 2 | 9 | -4 | -2
CCOC(=O)c1cc(-c2ccccc2)sc1NC(=O)C(C)(C)C | 2 | 2 | 4 | 14 | 7 | -3
O=C(N=Nc1c(O)n(Cc2ccccc2)c2ccccc12)c1ccc(O)cc1 | 3 | 3 | 0 | 9 | -7 | -1
O=[N+]([O-])c1ccc(Cl)c(-c2ccc(/C=N/n3cnnc3)o2)c1 | -2 | 6 | -4 | 12 | -2 | -1
CC1=C(C(=O)OCc2ccccc2)C(c2ccc([N+](=O)[O-])cc2)NC(=O)N1C (stereo not drawn) | 4 | 2 | 15 | 3 | 1 | 0
O=C(O)c1ccccc1Nc1cccc(OCc2ccc3ccccc3n2)c1 | 9 | 30* | 5 | 37 | -1 | /
Cc1ccc(-c2nc(Nc3ccc(N4CCOCC4)cc3)c3ccccc3n2)cc1 | -21 | 3 | 9 | 46* | -21 | -1
CC1=NNC(=O)C1CCC(=O)N/N=C/c1ccco1 (stereo not drawn) | -2 | -4 | 1 | -2 | 1 | -3
SMILES | LYPLA2 inh | PME-1 primary | Fam108B inh | PREPL inh | LYPLA1 counter | MEX-5 binding
CC(C)Cc1nnc(NC(=O)CCN2C(=O)c3ccccc3C2=O)s1 | 3 | 0 | -2 | -2 | -1 | -1
CN(C)c1ccc(/C=C/c2nc3ccccc3c(=O)[nH]2)cc1 | 2 | 7 | -11 | 20 | 1 | -33*
Cc1[nH]c2ccccc2c1N=Nc1ccccc1C(=O)O | -8 | 30* | 11 | 34 | 1 | 0
O=C(O)CSc1cn(Cc2ccccc2)c2ccccc12 | 2 | 0 | -1 | 8 | 0 | 1
CCCn1cc(C(CC(=O)O)C(=O)O)c2ccccc21 (stereo not drawn) | 1 | -6 | -7 | -3 | 1 | -1
CCCCCCOc1ccc(C(=O)n2cnc(N)n2)cc1 | 20 | 1 | 5 | 72* | 1 | 3
COc1ccccc1NC(=O)c1cc2ccc(O)cc2o/c1=N\O | 7 | 27* | 16 | 19 | 2 | -3
CC(C)(C)c1ccc(/C=N/NC(=S)Nc2cccnc2)cc1 | 6 | -4 | 0 | 9 | -1 | -1
CCCCN(C)C(=O)c1cccc(OC2CCN(CC(C)(C)C)CC2)c1 | 8 | -5 | 0 | -7 | 1 | -31*
CCOC(=O)c1cnc2cc3c(cn2c1=O)CCCC3 | 24 | -1 | 2 | 11 | 9 | 0
[O-][N+]12CCN(CC1)c1ccccc12 | 3 | -1 | -4 | 12 | 1 | -1
CCc1cccc(NS(=O)(=O)c2ccc3c(c2)n(C)c(=O)n3C)c1 | 3 | 6 | 5 | 2 | -3 | -4
CC(=O)c1ccc(S(=O)(=O)NC2CC(=O)N(c3ccc(C)cc3)C2)cc1 (stereo not drawn) | -3 | 3 | -1 | -7 | 3 | 0
O=C(O)/C=C\C(=O)Nc1ccc(N2CCN(c3cccc(Cl)c3)CC2)cc1 | 6 | 7 | 0 | 28 | 2 | -3
O=C(c1ccc2oc(CCCc3ccccc3)nc2c1)N1CCCC(CCCO)C1 (stereo not drawn) | 17 | 42* | 1 | 17 | 6 | 0
Cc1ccc2c(c1)C1C=CCC1C(C(=O)O)N2 (stereo not drawn) | 5 | 14 | 46* | 22 | -8 | -1
COc1cccc(-c2nnc(Nc3nc4c(F)cccc4s3)o2)c1 | 0 | 44* | 9 | 19 | 5 | -6
O=C(N=Nc1c(O)n(Cc2ccccc2)c2ccccc12)c1cc2ccccc2cc1O | 0 | 51* | 1 | 3 | -4 | 1
Cc1ccc(N=Cc2nc(-c3ccc(C)cc3)oc2O)cc1 | / | / | / | / | / | -42*
O=C(O)c1cccc(NC(=S)NC(=O)c2ccc(-c3ccc(Cl)cc3)o2)c1 | 28* | -23 | -9 | -11 | -3 | -12
O=C(Cc1coc(-c2ccc(F)cc2)n1)NCc1ccccc1 | -2 | -6 | 0 | 2 | 1 | 0
O=C1c2c(O)cc(O)cc2O[C@H](c2ccc(O)cc2)[C@H]1O | 20 | -1 | -1 | 2 | 0 | -3
CN(C)S(=O)(=O)c1ccc(Cl)c(NC(=O)COC(=O)c2ccc(O)cc2)c1 | -6 | 14 | 4 | -2 | 1 | -1
